Rows were chosen to be rich in hits. Some 2.4% of all compounds tested hit in one or more screens of this group.
Pol kappa inh-1: qHTS for Inhibitors of Polymerase Kappa; AID 588579, 2011; DNA polymerase kappa (Homo sapiens), Q9UBT6; 400,000 compounds, 0.53% hits; purified Pol kappa, fluorescent DNA synthesis assay, 10 min; Potency, µM (highest dose often 107 µM), without a hit: at the top dose activity, negative = inhibition, usual class: inhibitors; also: % is scaled to controls: 0 for no effect and ±100 for the full control effect
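Fluorescent qHTS in 1536-well format: enzyme (10 nM) and compound sat 15 min at room temperature before 50 nM substrate (final) was added. Signal taken at 0 and 10 min; no-enzyme buffer wells were negative controls.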
Pol eta inh-1: qHTS for Inhibitors of Polymerase Eta | 390,000 compounds, 1.2% hits | DNA polymerase eta (Homo sapiens), Q9Y253 | Potency, µM (doses to about 114 µM), for the others: at the top dose activity change, negative = inhibition, usual class: inhibitors | recombinant Pol eta, fluorescent DNA replication assay; also: % is scaled to controls: 0 for no effect and ±100 for the full control effect
Target sequence (Q9Y253 whole entry, looked up): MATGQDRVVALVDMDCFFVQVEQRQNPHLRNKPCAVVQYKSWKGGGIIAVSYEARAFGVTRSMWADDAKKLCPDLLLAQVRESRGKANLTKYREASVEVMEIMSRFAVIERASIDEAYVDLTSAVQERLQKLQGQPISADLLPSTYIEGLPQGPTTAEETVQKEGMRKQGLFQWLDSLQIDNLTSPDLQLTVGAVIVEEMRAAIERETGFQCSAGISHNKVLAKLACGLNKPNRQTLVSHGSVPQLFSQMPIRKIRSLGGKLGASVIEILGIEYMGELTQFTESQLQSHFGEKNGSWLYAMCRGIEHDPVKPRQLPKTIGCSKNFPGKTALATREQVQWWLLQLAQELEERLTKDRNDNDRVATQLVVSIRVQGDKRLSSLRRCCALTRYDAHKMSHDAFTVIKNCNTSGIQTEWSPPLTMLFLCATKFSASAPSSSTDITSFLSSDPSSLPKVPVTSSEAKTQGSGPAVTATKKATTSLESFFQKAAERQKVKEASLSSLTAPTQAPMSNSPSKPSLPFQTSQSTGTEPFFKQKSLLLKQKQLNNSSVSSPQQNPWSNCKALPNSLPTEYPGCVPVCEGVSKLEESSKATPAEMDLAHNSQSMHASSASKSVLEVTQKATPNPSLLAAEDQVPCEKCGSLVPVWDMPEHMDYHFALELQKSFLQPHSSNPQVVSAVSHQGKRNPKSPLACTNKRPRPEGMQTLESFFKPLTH
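Pol eta (10 nM) was preincubated with compounds for 15 min at room temperature, after which fluorescent replication substrate (50 nM final) was added to start the reaction. Fluorescence was read kinetically at 0 and 10 min.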
FEN1 inh-1: qHTS Assay for the Inhibitors of Human Flap endonuclease 1 (FEN1); Potency, µM (titrated, usually from 114 µM), without a hit: at the highest dose activity change, negative = inhibition, hits mostly inhibitors; 390,000 compounds, 0.35% hits; Recombinant FEN1 flap cleavage, fluorescence, 15 min; P39748; AID 588795, 2011; also: % is scaled to controls: 0 for no effect and ±100 for the full control effect; nearly all actives have a fitted effect of over 65% in size
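FEN1 at 10 nM preincubated with compounds 15 min at room temperature, then flap DNA substrate added at 50 nM final. Signal read at 0 and 15 min; concentration-response fitted with four-parameter Hill equation.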
POLB inh: qHTS Assay for Inhibitors of DNA Polymerase Beta | Potency, µM (top dose mostly 114 µM), inactives show at the top dose activity change, negative = inhibition, most hits filed as inhibitors | Pol beta primer extension/strand displacement, fluorescence kinetic | 340,000 compounds, 1.3% hits | P06746; also: % is scaled to controls: 0 for no effect and ±100 for the full control effect
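Preincubation: enzyme (10 nM) with compound, 15 min, RT. Reaction: substrate added to 50 nM final. Reads: 0 and 10 min. Analysis: normalized, Hill fit.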
POLI inh: qHTS for Inhibitors of Polymerase Iota. 390,000 compounds, 1% hits. Potency, µM (titrated, usually from 115 µM), for inactives: at the top dose activity, negative = inhibition, most hits filed as inhibitors. DNA polymerase iota (Homo sapiens), Q9UNA4. AID 588590, 2011. Pol iota fluorescent replication assay, 10 min
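Pol iota at 10 nM preincubated 15 min with compounds at room temperature; reaction started with fluorescent substrate, 50 nM final. Fluorescence read kinetically at 0 and 10 min; buffer-only wells as negative control.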
WRN helicase inh: qHTS for Inhibitors of WRN Helicase; Potency, µM (series often up to 114 µM), without a hit: top-dose activity change, negative = inhibition, actives largely listed as inhibitors; Bifunctional 3'-5' exonuclease/ATP-dependent helicase WRN (Homo sapiens), Q14191; AID 651768, 2012; WRN helicase unwinding, fluorescent forked duplex, kinetic; 360,000 compounds, 0.46% hits; also: % is scaled to controls: 0 for no effect and ±100 for the full control effect; nearly all actives have a fitted effect of over 55% in size
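Kinetic red-fluorescence monitoring (525/598 nm) tracks WRN helicase activity after 100 nM fluorophore-quencher forked duplex and 2 mM ATP are added to 20 nM enzyme pretreated 15 min at room temperature with compound.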
PGK validate: qHTS for inhibitors of Phosphogylcerate Kinase: Hit Validation Screen. shares compounds with Pol kappa inh-1. TbPGK coupled GAPDH assay, Kinase-Glo luminescence. Potency, µM (series often up to 57.5 µM), inactives show at the highest dose activity change, negative = inhibition, hits mostly inhibitors. 500 compounds, 79% hits. AID 686980, 2013; also: % is scaled to controls: 0 for no effect and ±100 for the full control effect; nearly all actives have a fitted effect of over 65% in size
POLI cherry-pick: qHTS for Inhibitors of Polymerase Iota: Confirmatory Assay for Cherry-picked Compounds. shares compounds with Pol kappa inh-1. Pol iota primer extension, TAMRA/BHQ fluorescence. Potency, µM, actives largely listed as inhibitors. 1,500 compounds, 77% hits. AID 720496, 2013
Pol kappa inh-2: qHTS for Inhibitors of Polymerase Kappa: Confirmatory Assay for Cherry-picked Compounds; shares compounds with Pol eta inh-1; purified Pol-kappa, fluorescent strand-displacement substrate; Potency, µM, most hits filed as inhibitors; 920 compounds, 76% hits; AID 720501, 2013
Pol eta inh-2: qHTS for Inhibitors of Polymerase Eta: Confirmatory Assay for Cherry-picked Compounds; 2,600 compounds, 64% hits; Potency, µM, actives largely listed as inhibitors; Pol eta primer extension, TAMRA/BHQ fluorescence, 10 min; shares compounds with Pol eta inh-1
FEN1 inh-2: qHTS Assay for the Inhibitors of FEN1: Confirmatory Assay for Cherry-picked Compounds; shares compounds with FEN1 inh-1; FEN1 flap cleavage, TAMRA/BHQ2 fluorogenic DNA substrate; Potency, µM, most hits filed as inhibitors; 880 compounds, 79% hits; also: nearly all actives have a fitted effect of over 60% in size
* hit, by the source's call; ? = inconclusive; nt = no result shown; [ ] = dose if it differs, or a comment. Calls follow the shape of the dose curve; as a rule, active = well fitted curve in the direction sought with a large enough effect; inconclusive = small, poorly fitted or top-dose-only effect, or another doubt; inactive = no such curve, though single readings can be large; an effect the other way counts as inactive or inconclusive. Potency is read from the fitted curve at half-maximal effect.

SMILES | Pol kappa inh-1 | Pol eta inh-1 | FEN1 inh-1 | POLB inh | POLI inh | WRN helicase inh | POLI cherry-pick | Pol eta inh-2 | FEN1 inh-2 | others
Cc1ccc(NC(=O)CN2C(=O)N/C(=C\c3cccn3-c3ccc(C(=O)NC#N)cc3)C2=O)cc1 | nt | nt | nt | nt | nt | nt | 38* | 43* | 30*
N#Cc1c(SCC(=O)Nc2nc3ccc(Br)cc3s2)sc2c(O)cc(=O)[nH]c12 | 32µM* | 11µM* | 28µM* | 35µM* | 6.3µM* | ? | 67* | 15* | ? | Pol kappa inh-2=8.4*
O=c1cc(O)nc(SCc2ccccc2)n1-c1ccccc1 | ? | -9% | -16% | 14% | ? | -16% | nt | nt | nt
COc1cc2nc(N3CCN(C)CC3)nc(NC3CCN(C)CC3)c2cc1OC | -11% | nt | ? | nt | -14% | nt | nt | nt | nt
Cc1ccc(C(=O)Nc2ccc(-c3nc4ccccc4[nH]3)cc2)cc1Br | nt | nt | nt | nt | nt | nt | 67* | ? | 60*
CC(C)(C)NCC(O)COc1ccc(NC(=O)NC2CCCCC2)cc1 (stereo unspecified) | 3%[19.4 µM] | nt | nt | nt | nt | nt | nt | nt | nt
O=C1CC(=O)NC(SCC(=O)Nc2ccccc2[N+](=O)[O-])=N1 | 40µM* | 5.6µM* | ? | ? | 2.8µM* | 40µM* | 12* | 6* | ? | PGK validate=10µM*
COc1ccc(NC(=O)CSc2nc(-c3ccc(OC)cc3)cc(=O)[nH]2)cc1 | 8% | -21% | 7% | 8% | 11% | nt | nt | nt | nt
CCC1=NN2C(=N)/C(=C\c3ccc(OCc4cc(=O)n5nc(CC)sc5n4)c(OC)c3)C(=O)N=C2S1 | 32µM* | 8.9µM* | 50µM* | 4.5µM* | ? | -32%[11.6 µM] | 19* | 17* | 38*
CC(C)C[C@H](NC(=O)[C@H](Cc1ccccc1)NC(=O)[C@H](Cc1ccccc1)NC(=O)[C@@H](N)CO)C(=O)N[C@@H](CCCN=C(N)N)C(=O)N[C@@H](CC(N)=O)C(=O)O | 10%[60.1 µM] | nt | nt | nt | nt | nt | nt | nt | nt
CC(C)(C)C1CCc2c(sc(NC(=O)CCC(=O)O)c2C(=O)Nc2ccccc2C(F)(F)F)C1 (stereo unspecified) | -25% | ? | ? | ? | ? | nt | ? | nt | nt
CN(CCC#N)C(=O)COC(=O)c1c2c(nc3ccccc13)/C(=C\c1ccco1)CC2 | 22µM* | 11µM* | 50µM* | nt | 4µM* | ? | 17* | 34* | 67*
CCN(c1cc(C)cc(C)c1)S(=O)(=O)c1nnc(NC(=O)c2ccco2)s1 | -10% | -3% | 15% | -4% | -5% | -2% | nt | nt | nt
COC(=O)c1ccc(NC(=O)c2ccc(NC(=O)c3ccco3)cc2)cc1 | -10% | ? | ? | -1% | ? | -14% | ? | nt | ?
O=C(O)CCNc1ccc(NCCC(=O)O)c2c1C(=O)c1ccccc1C2=O | 22µM* | 4.5µM* | 18µM* | 13µM* | 13µM* | ? | 19* | 11* | 38* | PGK validate=16µM*
CCOc1ccc(CNC(=O)C2CCN(c3nnc(-n4c(C)ccc4C)s3)CC2)cc1 | ? | nt | 4% | 10% | -13% | nt | nt | nt | nt
CC1CCN(S(=O)(=O)c2ccc3c(ccc(=O)n3CC(=O)Nc3cccc(F)c3)c2)CC1 | -2%[60.1 µM] | -8% | 13% | -21% | 16% | nt | nt | nt | nt
N#CC(C#N)=C(N)/C(C#N)=C/c1cc(O)c(O)c(O)c1 | 0.79µM* | ? | 8.9µM* | nt | ? | ? | 47* | nt | 19*
O=C1C2C3C=CC(CC3)C2C(=O)N1/N=C/c1ccc(O)cc1 (stereo unspecified) | -2% | 4% | -3% | 22% | 4% | 1% | nt | nt | nt
Cc1nc2ccccc2c(=O)n1/N=C/c1ccc(O)c(O)c1O | ? | 2.8µM* | ? | 1.6µM* | ? | 3µM* | 1.7* | 2.7* | 11*
COc1cc(/C=N/NC(N)=O)ccc1OCC(=O)Nc1ccc(C)c(C)c1 | 89µM* | 28µM* | ? | ? | 32µM* | ? | 42* | 76* | nt
CCn1c(=N)c(C(=O)NCC2CCCO2)cc2c(=O)n3cc(C)ccc3nc21 (stereo unspecified) | -16% | -9% | 4% | 8% | -2% | nt | nt | nt | nt
Fc1cc(F)c2nc(Nc3nc4cc5c(cc4s3)OCO5)sc2c1 | ? | 2.8µM* | ? | ? | ? | 28µM* | ? | nt | 43*
NC(=S)n1[nH]c(-c2ccc([N+](=O)[O-])cc2)c(N=Nc2cccc([N+](=O)[O-])c2)c1=O | ? | 28µM* | 45µM* | 0% | ? | ? | 67* | 48* | 43* | PGK validate=13µM*
C/C(=N\O)c1ccc2c(c1)CC(C)O2 (stereo unspecified) | 8% | -14% | 2% | 3% | -20% | 13% | nt | nt | nt
Cc1ccc(NC(=O)CN2C(=O)N/C(=C\c3cccn3-c3cccc(C(=O)O)c3)C2=O)cc1 | 45µM* | 3.5µM* | 79µM* | 4µM* | 14µM* | 28µM* | 19* | 27* | 76* | PGK validate=15µM*;Pol kappa inh-2=42*
C(=C\c1ccccc1)/C=N/Nc1ccc2nncn2n1 | 8% | -20% | -5% | -1% | 24% | -7% | nt | nt | nt
